Reference: PubChem BioAssay (NCATS)
Several values for one entry are separate records, joined by “and”; a condition that tells them apart may be missing. Identical values can stand only once. Records with an inconclusive call do not appear. Unmarked numbers belong to inactive results. Activity calls are given as the source filed them. The call rests on the fitted dose curve; in most records, active means well fitted curve in the direction sought with a large enough effect; inconclusive means small, poorly fitted or top-dose-only effect, or another doubt; inactive means no such curve, though single readings can be large or run the other way.

Assay: qHTS Assay for Identifying Gametocytocidal Compounds (AID 743244);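 on max response: actives lower the fluorescent signal which means gametocytes are killed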
Conditions: P. falciparum 3D7 stage III-V gametocytes, alamarBlue, 72 h; max response: active compounds read low
Procedure, shortened: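 Stage III-V P. falciparum 3D7 gametocytes, 20,000 per well, were exposed to compounds for 72 h at 37C, 5% CO2. AlamarBlue was then added for 24 h and viability was read as fluorescence at Ex 525/Em 598 nm.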
On the % scale 0 is the no-effect control and ±100 the full control effect; potency means the concentration at half of the fitted maximal effect.

Compound | max response | Potency
CCOC(=O)Cn1cccc1-c1nc(-c2ccc(OC)cc2)c(-c2ccc(OC)cc2)s1 | 9.5% | 
O=[N+]([O-])c1nccn1CO[C@@H](CO)[C@H](O)CO | -9.19% | 
N=C(N)c1ccc(OCCCOc2ccc(C(=N)N)cc2)cc1 |  | 4.47 µM (active)
O=C(OCC(COC(=O)c1cccnc1)(COC(=O)c1cccnc1)COC(=O)c1cccnc1)c1cccnc1 | 13.3% | 
OCc1cccnc1 | -22.7% | 
CN1CC(=O)N2[C@H](c3ccc4c(c3)OCO4)c3[nH]c4ccccc4c3C[C@@H]2C1=O | -3.23% | 
CSc1ccc(/C=C2/C(C)=C(CC(=O)O)c3cc(F)ccc32)cc1 | -4.94% | 
CC(=O)[C@H]1CC[C@H]2[C@@H]3C=CC4=CC(=O)CC[C@@]4(C)[C@@H]3CC[C@]12C | -3.42% | 
CC(=O)OCC(=O)[C@@]1(O)[C@H](OC(C)=O)C[C@H]2[C@@H]3CCC4=CC(=O)C=C[C@]4(C)[C@@]3(F)[C@@H](O)C[C@@]21C | -5.18% | 
N#C/C(=C1/SC[C@@H](c2ccc(Cl)cc2Cl)S1)n1ccnc1 | 8.83% and -5.83% and 7.31% | 
N[C@@H](Cc1cc(I)c(O)c(I)c1)C(=O)O | 18.2% | 
CC(C)=CCC/C(C)=C/CC/C(C)=C/CCC(=O)OC/C=C(\C)CCC=C(C)C | -4.29% | 
O=C(CO)[C@@H](O)[C@H](O)[C@@H](O)CO | -0.255% | 
COc1cc(NS(=O)(=O)c2ccc(N)cc2)nc(C)n1 | 34.9% | 
OCCCc1ccccc1 | -2.92% | 
CC(C)(C)C(O)/C=C/c1ccc2c(c1)OCO2 (centres undefined) | -15.2% | 
Cn1cc(S(C)=O)c(=O)c2ccc(F)cc21 (centres undefined) | -4.53% | 
O=C(Nc1ccc(S(=O)(=O)N2CCOCC2)cc1)c1cc(Cl)ccc1NS(=O)(=O)c1ccc(Cl)s1 | 15.3% | 
O=C(O)C(=O)Nc1cccc(-c2nn[nH]n2)c1 | -10.1% | 
CC(=O)N[C@@H](CCC(N)=O)C(=O)O | 4.31% | 

Compound | max response | Potency
OC[C@]1(O)OC[C@@H](O)[C@H](O)[C@@H]1O | 13.1% | 
COc1ccccc1OCC1CNC(=O)O1 (centres undefined) | -14.2% | 
CN1CCC(N(Cc2cccs2)c2ccccc2)CC1 | 8.89% | 
CCCCCCCCCCCCCC[N+](C)(C)C |  | 14.1 µM (active)
COC(=O)C1=C(C)NC(COC(N)=O)=C(C(=O)OC(C)C)C1c1cccc(Cl)c1Cl (centres undefined) | -16.2% | 
Cc1ccccc1C(=O)N1CC/C(=N\OS(=O)(=O)O)c2ccc(Cl)cc21 | 0.506% | 
O=C(COCCOCCOCC(=O)Nc1c(I)cc(I)c(C(=O)O)c1I)Nc1c(I)cc(I)c(C(=O)O)c1I | 31% | 
CC1CC(=O)NN=C1c1ccc(NCC(C)(C)NCC(O)COc2cc(Cl)ccc2C#N)cc1 (centres undefined) | 11.8% | 
CNC[C@H](O)[C@@H](O)[C@H](O)[C@H](O)CO | 10.7% | 
CCOC(=O)OCC/C(SC(=O)OCC)=C(\C)N(C=O)Cc1cnc(C)nc1N | 11.2% | 
CC1(C)S[C@@H]2[C@H](NC(=O)C(c3ccccc3)S(=O)(=O)O)C(=O)N2[C@H]1C(=O)O (some centres undefined) | -17.7% | 
Cc1ccc(/C=N/n2c(-c3ccccc3)csc2=S)cc1 | -23% | 
CCNC(=O)NCCCOc1cccc(CN2CCCCC2)c1 | -8.1% | 
CCN1C(=O)c2ccccc2C1Nc1ccc(OCCN2CCCCC2)cc1 (centres undefined) | -8.48% | 
CC(=O)Nc1c(I)c(NC(C)=O)c(I)c(C(=O)O)c1I | -5.52% | 
CC(COc1ccccc1)NN (centres undefined) | -1.29% | 
O=C(O)Cc1ccccc1Oc1ccc(Cl)cc1Cl | 10.5% | 
CCOC(=O)NNc1nncc2ccccc12 | -13.4% | 
O=C1CC2(CCCC2)CC(=O)N1CCNCC1COc2ccccc2O1 (centres undefined) | 2.39% | 
